Assay results published in PubChem BioAssay AID687042 (Broad Institute, 2013).
The source made the active and inactive calls.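 Rule for the calls: active = absorbance drop of 50% or more relative to neutral controls, with potency under twice the top valid dose; inactive = the rest, including effects in the opposite direction.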

Biological target: Protein disulfide-isomerase A6 (Homo sapiens) (UniProt Q15084)
Experiment: ERp5 insulin-reduction activity inhibitors – biochemical, insulin aggregation, absorbance, dry powder, set 2, selectivity assay for PDI inhibitor project, dose response (AID 687042)
Settings: absorbance 650 nm; series mostly up to 35 µM; activity, negative = inhibition: at the top concentration

Chain of Protein disulfide-isomerase A6 (Homo sapiens) (Q15084 whole entry, looked up): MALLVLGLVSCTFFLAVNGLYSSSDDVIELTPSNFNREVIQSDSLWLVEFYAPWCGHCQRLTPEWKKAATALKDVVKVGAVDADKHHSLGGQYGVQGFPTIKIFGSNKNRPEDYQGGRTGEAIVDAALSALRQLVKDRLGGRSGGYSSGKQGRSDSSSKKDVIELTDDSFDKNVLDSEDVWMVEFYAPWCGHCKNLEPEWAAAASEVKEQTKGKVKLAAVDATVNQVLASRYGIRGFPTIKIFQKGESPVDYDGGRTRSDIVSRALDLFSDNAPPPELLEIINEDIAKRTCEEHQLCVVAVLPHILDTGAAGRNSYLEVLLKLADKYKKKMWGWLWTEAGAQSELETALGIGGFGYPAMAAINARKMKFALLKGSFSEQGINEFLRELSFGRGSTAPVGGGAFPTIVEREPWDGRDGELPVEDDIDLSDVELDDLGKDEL

activity, negative = inhibition, inactive:
C/C1=C\C[C@H](OC(=O)c2ccc(O)cc2)/C(C)=C/[C@@H](O)C(C)(C)CCC1 14.5%
CCOC(=O)C1(CCOC)CCN(Cc2ccc(O)c(Cl)c2)CC1 -4.25%
CC(C)(C)OC(=O)C1(CCOc2ccccc2)CCN(Cc2ccc(O)c(Cl)c2)CC1 7.04%
CCOC(=O)C1(CCOc2ccccc2)CCN(Cc2ccc(OC)c(Cl)c2)CC1 -4.15%
O=C(N1CCCC1)C1(CCOc2ccccc2)CCN(Cc2ccc(O)c(Cl)c2)CC1 0.652%
O=C(Nc1ccccc1)C1(CCOc2ccccc2)CCN(Cc2ccc(O)c(Cl)c2)CC1 -7.01%
CCOC(=O)C1(CCOC)CCCN(Cc2ccc(Cl)cc2)C1 (stereo not drawn) -6.3%
C=CCOc1ccc(CN2CCC(CCOc3ccccc3)(C(=O)O)CC2)cc1Cl 5.75%
CCOC(=O)C1(Cc2ccccc2)CCN(Cc2ccc(O)c(Cl)c2)CC1 -8.26%
CCN(C)C(=O)C1(CCOc2ccccc2)CCN(Cc2ccc(O)c(Cl)c2)CC1 4.18%
CCOC(=O)C1CCN(C(=O)OC(C)(C)C)CC1 0.268%
CCOC(=O)C1(CCOc2ccccc2)CCN(Cc2ccc3[nH]c(=O)oc3c2)CC1 2.69%
CCOC(=O)C1(Cc2cccc(OC)c2)CCN(Cc2ccc(O)c(Cl)c2)CC1 5.81%
